High-throughput results as filed in PubChem BioAssay.
GLS inhibitor: qHTS for Inhibitors of Glutaminase (GLS); Glutaminase kidney isoform, mitochondrial (Homo sapiens), O94925; GLS enzymatic activity, qHTS titration; Potency, µM (series often up to 45.5 µM), inactives show at the top dose activity change, negative = inhibition, most hits filed as inhibitors; hit rate 0.21% among 410,000; further: potency means the concentration at half of the fitted maximal effect; on the % scale 0 is the no-effect control and ±100 the full control effect
Target sequence (O94925 whole entry, looked up, canonical isoform): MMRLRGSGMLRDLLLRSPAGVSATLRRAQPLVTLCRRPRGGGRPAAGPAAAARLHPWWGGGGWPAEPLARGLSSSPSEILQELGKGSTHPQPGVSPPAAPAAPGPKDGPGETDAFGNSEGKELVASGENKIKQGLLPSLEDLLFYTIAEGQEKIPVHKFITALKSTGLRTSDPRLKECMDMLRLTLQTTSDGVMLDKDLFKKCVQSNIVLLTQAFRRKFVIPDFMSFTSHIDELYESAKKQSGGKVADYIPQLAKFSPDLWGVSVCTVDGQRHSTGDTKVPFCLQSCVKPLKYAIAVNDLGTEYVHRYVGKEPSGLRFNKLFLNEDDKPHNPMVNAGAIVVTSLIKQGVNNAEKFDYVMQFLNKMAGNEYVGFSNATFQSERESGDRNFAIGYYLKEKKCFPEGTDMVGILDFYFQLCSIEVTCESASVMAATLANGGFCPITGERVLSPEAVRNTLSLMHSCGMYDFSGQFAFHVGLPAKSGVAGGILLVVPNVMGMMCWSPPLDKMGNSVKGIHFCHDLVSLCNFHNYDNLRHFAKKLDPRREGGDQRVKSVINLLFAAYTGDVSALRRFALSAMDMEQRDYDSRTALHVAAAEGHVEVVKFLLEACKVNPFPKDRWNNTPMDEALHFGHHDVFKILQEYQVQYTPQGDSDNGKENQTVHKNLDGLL
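Read-out is an Amplex red fluorescence increase coupled through glutamate oxidase and HRP, measured before and after 30 min room-temperature incubation. hKGA is in 45 mM KH2PO4 (pH 8.2) with 0.02% Tween-20; glutamine added as 1mM solution.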
GLP1R cytotox: qHTS of GLP-1 Receptor Inverse Agonists: Cytotox Screen; hit rate 0.13% among 410,000; HEK293 cAMP-luciferase reporter cells, luminescence, 24 h; Potency, µM (highest dose often 38.3 µM), without a hit: at the highest dose activity change, negative = inhibition, most hits filed as inhibitors;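 further: loss of luciferase light is scored as toxicity; potency means the concentration at half of the fitted maximal effect; on the % scale 0 is the no-effect control and ±100 the full control effect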
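MLSMR compounds, 24 hr on cells at 37 deg C/5% CO2; luminescence after luciferase reagent (12 min RT). Inhibition counted as the undesired cytotoxic outcome.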
KCNH2 WT inh: qHTS for Inhibitors of KCHN2 3.1: Wildtype qHTS. U2OS, BacMam KCNH2, thallium flux FluxOr; hits give low values. activity change, % at 1.84 µM. hit rate 0.37% among 340,000;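 active means maximum activity change below -70%; inconclusive means maximum activity change between -70% and -50%; inactive means maximum activity change above -50%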; further: on the % scale 0 is the no-effect control and ±100 the full control effect
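U2OS cells were transduced with wild-type KCNH2 virus (2.03 x 10^8 / mL) for 4 h at room temperature, then cultured overnight at 37 C. Thallium flux was read with FluxOr dye. Rate constants were normalized to DMSO controls.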
GLP-1R inv ag: qHTS of GLP-1 Receptor Inverse Agonists (Inhibition Mode). Glucagon-like peptide 1 receptor (Homo sapiens), P43220. HEK293 GLP-1R CRE-luciferase, luminescence, 24 h; GLP-1R form is constitutively active. Potency, µM (series often up to 38.3 µM), for inactives: top-dose activity change, negative = inhibition, usual class: inhibitors. hit rate 1.6% among 410,000; further: potency means the concentration at half of the fitted maximal effect; on the % scale 0 is the no-effect control and ±100 the full control effect; nearly all actives have a fitted effect of over 55% in size
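HEK293 cells stably co-expressing constitutively active GLP-1R and a cAMP-responsive luciferase reporter were seeded in DMEM with 10% Nu serum, given compounds after 12 h, and incubated 24 h at 37 deg C. Luminescence was then read.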
KCNH2 3.1 block: qHTS for Inhibitors of KCHN2 3.1: Mutant qHTS; Potassium voltage-gated channel subfamily H member 2, brain isoform KCNH2 3.1 (human); U2OS KCNH2 3.1, thallium flux FluxOr; hits give low values; activity change, % (tested at about 1.8 µM); hit rate 0.95% among 340,000; AID 720553, 2013;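 active means maximum activity change below -70%; inconclusive means maximum activity change from -70% to -50%; inactive means maximum activity change above -50%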;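 further: thallium influx rate constant from kinetic fluorescence after stimulation buffer; on the % scale 0 is the no-effect control and ±100 the full control effect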
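Steps: virus added to U2OS suspension (4 h, RT, dark); medium with 10% FBS added, cells plated, 37 C overnight; FluxOr/Red40 loading buffer 45 min RT; stimulation buffer, 2 min kinetic read; rate constant normalized.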
GLP1R ag: qHTS of GLP-1 Receptor Agonists; Glucagon-like peptide 1 receptor (Homo sapiens), P43220; HEK293 GLP-1R CRE-luciferase, luminescence, 4-6 h; cells express a hypersensitive GLP-1R form; Potency, µM (doses to about 45.6 µM), without a hit: at the top dose activation, most hits filed as activators; hit rate 0.007% among 380,000; AID 624172, 2012; further: potency means the concentration at half of the fitted maximal effect; % of control where 0% means no effect
* hit, by the source's call; ? = inconclusive; . = not tested or not shown. Most compounds without a hit are left out; they make up all but 2.8% or so of the library. Unless noted, the call rests on the fitted dose curve; in most records, active means well fitted curve in the direction sought with a large enough effect; inconclusive means small, poorly fitted or top-dose-only effect, or another doubt; inactive means no such curve, though single readings can be large; an effect the other way counts as inactive or inconclusive.

SMILES	GLS inhibitor	GLP1R cytotox	KCNH2 WT inh	GLP-1R inv ag	KCNH2 3.1 block	GLP1R ag
CCOc1ccc2nc(NC(=O)C3CCN(C(=O)c4ccco4)CC3)sc2c1	-4%	1%	-3	-11%	19	6%
COc1ccc2cc(CNCCOCCOCCNCc3ccc4cc(OC)ccc4c3)ccc2c1	-7%	4µM*	49	?	.	-37%
S=C1NC[C@H](Cc2ccccc2)N1CCCCC1CCCCC1	4%	-5%	2	?	0	14%
CC(c1ccccc1)N1C(=O)c2cccnc2C1=O (configuration not stated)	-2%	2%	-28	5%	-11	-2%
CN(C)CCCNC(=O)/C(=C\c1ccc(-c2ccc(Br)cc2)o1)NC(=O)c1ccccc1	2%	-19%	-36	?	-117*	-52%
Cc1cc(Cl)ccc1NC(=O)CN1C(=O)CSc2ccc(S(=O)(=O)N3CCOCC3)cc21	1%	-21%	4	11µM*	1	5%
O=C(Oc1c(Cl)cc(Cl)c2cccnc12)c1cccc([N+](=O)[O-])c1	4%	?	0	13µM*	8	2%
O=C(Cc1cccs1)Nc1cccc(-c2nc3cc4ccccc4cc3[nH]2)c1	3%	-22%	31	11µM*	-6	-26%
CC(=O)/C=C/n1c(=S)oc2ccccc21	1%	11µM*	-5	?	3	-2%
CCOc1ccc(N(C)S(=O)(=O)c2cc(-c3cc(C)no3)ccc2CC)cc1	-4%	3%	7	8.9µM*	-3	-4%
Cc1ccc2c(c1)nnn2C1CCN(S(=O)(=O)c2ccc(C(=O)O)cc2)CC1	59%	16%	0	30%	11	0%
Nc1ccc(Sc2nc3ccccc3[nH]2)cc1	10%	1%	-84*	-9%	7	5%
Cc1ccc2cccc(N=Cc3c(C)[nH]n(-c4ccccc4)c3=O)c2n1	5%	8%	-1	5.6µM*	7	20%
CCc1cccc(CC)c1NC(=S)NCCc1c(C)[nH]c2ccc(C)cc12	-4%	-14%	-5	7.9µM*	?	-1%
Cc1ccc(OCc2nc(-c3ccc(Cl)cc3)n[nH]2)cc1	-1%	-4%	-74*	?	-10	1%
CN1C(=O)c2ccccc2Sc2ccc(NC(=O)N3CCN(c4cccc(Cl)c4)CC3)cc21	5%	-16%	.	?	.	.
COc1ccc(NC(=O)CSc2nnnn2C2CC3C=CC2C3)cc1 (configuration not stated)	6%	?	-81*	?	-3	19%
COc1ccc2c(c1)CC(C(=O)NCCCN1CCN(c3cccc(Cl)c3)CC1)CO2 (configuration not stated)	6%	-8%	.	?	.	.
CN(C(=S)NC(=O)c1ccccc1Br)C1CCCCC1	10%	?	22	10µM*	9	3%
CC(C)C(=O)NCC(c1ccc2c(c1)OCO2)N1CCOCC1 (configuration not stated)	-11%	3%	-24	-7%	4	-4%
CC(C)(C)c1ccc(OCCC(=O)Nc2cccc(S(=O)(=O)N3CCCC3)c2)cc1	1%	?	-12	?	-21	-1%
O=C(NCc1noc2ccccc12)Nc1ccc(F)cc1F	-7%	-27%	.	-22%	.	.
COc1cccc(NC(=O)CN(C)C(=O)c2ccc(-c3ccc(Cl)cc3)o2)c1	-2%	8%	0	?	-10	1%
COc1cccc(C(C(=O)NCC2CCCO2)N(C(=O)Cn2nnc3ccccc32)c2ccccc2C(C)=O)c1OC (configuration not stated)	-4%	-2%	-3	7%	8	14%
